CCT modulator = cytosolic chaperonin activity modulation. activity change, % (no concentration beside the values), hits read low. purified chaperonin ATPase assay, HTRF ADP detection, 30 min. 360,000 compounds, 0.3% hits. AID 651819; in the data active = activity change below about -30%
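TRiC (40 or 20 nM final, by batch activity) in 30 mM Tris pH 7.4, 100 mM KCl, 5 mM MgCl2, 1 mM DTT was treated with compound at 76 uM single dose, then 10 uM ATP, 30 min at 37 °C. ADP was read by HTRF Transcreener.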
PI4K2A block = blocks human PI4K2A kinase activity. Q9BTU6. purified PI4K2A, ADP-Glo luminescence, 1 h; stronger effect = lower value. activity change, negative = inhibition, % at 76.9 µM. 420,000 compounds, 0.13% hits. AID 1346378; in the data active = activity change below about -50%; inconclusive = mostly about -30% to -49%
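ADP-Glo luminescence measured ADP generated by PI4K2A enzyme (4 ug/mL before mixing) with 1.2 mM PI substrate (pre-mix) and 300 microM ATP (pre-mix). Tris pH7.5 buffer with MgCl2, Triton X-100; 1 h reaction at ambient temperature.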
CtBP-E1A inh = inhibitors of CtBP/E1A interaction | activity change, % (test concentration not listed) | AID 651724 | AlphaScreen GST-E1A/His-CtBP binding, 1536-well; stronger effect = lower value | 340,000 compounds, 0.49% hits
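GST-E1A and His-tagged CtBP (125 nM each as 5X stock) were preincubated with pin-transferred compound for 2 h at 37 °C in the dark, then glutathione donor and nickel acceptor beads were added for 1 h before AlphaScreen reading.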
Six1-Eya2 inh = blocks human Six1 binding to Eya2; Q15475+O00167; AlphaScreen GST-Six1/His-Eya2 binding, biochemical; stronger effect = lower value; activity change, % (concentration not given with the values); 360,000 compounds, 0.56% hits
Target sequence (O00167 whole entry, looked up): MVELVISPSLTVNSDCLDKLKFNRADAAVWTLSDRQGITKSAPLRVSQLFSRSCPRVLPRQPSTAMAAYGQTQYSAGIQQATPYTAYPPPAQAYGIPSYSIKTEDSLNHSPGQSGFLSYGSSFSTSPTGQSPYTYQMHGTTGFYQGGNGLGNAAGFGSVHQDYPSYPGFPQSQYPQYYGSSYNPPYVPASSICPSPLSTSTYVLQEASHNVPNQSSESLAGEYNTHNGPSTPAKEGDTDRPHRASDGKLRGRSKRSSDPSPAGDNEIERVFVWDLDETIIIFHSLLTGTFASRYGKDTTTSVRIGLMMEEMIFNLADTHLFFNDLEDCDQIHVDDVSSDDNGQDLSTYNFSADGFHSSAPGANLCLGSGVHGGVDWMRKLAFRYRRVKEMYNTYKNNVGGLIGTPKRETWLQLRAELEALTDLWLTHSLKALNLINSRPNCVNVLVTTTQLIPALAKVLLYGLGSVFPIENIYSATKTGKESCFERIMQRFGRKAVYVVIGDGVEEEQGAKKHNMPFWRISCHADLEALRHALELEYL
Target sequence (Q15475 whole entry, looked up): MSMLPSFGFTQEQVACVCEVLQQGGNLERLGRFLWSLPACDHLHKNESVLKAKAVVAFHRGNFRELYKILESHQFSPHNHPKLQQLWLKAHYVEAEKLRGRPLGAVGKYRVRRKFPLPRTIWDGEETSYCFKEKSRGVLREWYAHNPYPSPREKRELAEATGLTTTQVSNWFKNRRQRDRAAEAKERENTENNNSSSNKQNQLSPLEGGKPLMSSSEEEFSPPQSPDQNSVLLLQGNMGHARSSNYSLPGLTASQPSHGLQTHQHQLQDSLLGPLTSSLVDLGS
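Compounds are tested against tagged Six1 and Eya2 proteins bridged by glutathione donor and nickel acceptor beads; after a one-hour incubation at 37 °C without light, AlphaScreen emission is recorded.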
Eya2 phos inh = inhibitors of human Eya2 phosphatase activity; O00167; Potency, µM (highest dose often 76.9 µM), usual class: inhibitors; recombinant Eya2, OMFP fluorescence dephosphorylation (OMFP is methylfluorescein phosphate); 330,000 compounds, 0.006% hits; AID 488837; active = well fitted inhibition curve with a large enough effect; inconclusive = small, poorly fitted or top-dose-only effect, or effect the other way
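Eya2 protein (added as 0.2 uM solution) was preincubated with compound for 10 min at ambient temperature in 50 mM HEPES pH 7.5, 50 mM NaCl, 5 uM MgCl2, 0.05% BSA, 1 mM DTT. OMFP (added at 50 uM) then reacted 10 min; fluorescence read at 485/525 nm.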
A number is an active result. Only some compounds are listed: those with a hit (about 0.97% of all), similar ones and a draw of the others. Cut-off read from the data, not from the text of the source, unless noted: active = activity change below about -65%; inconclusive = mostly about -30% to -63%; inactive = weaker than that.

How did CCOc1ccc(CCNC(=O)c2sc3ncccc3c2-n2cccc2)cc1OCC do in these assays?
PI4K2A block: inactive

What do the screens show for `Cn1c(=O)c(C(=O)NNC(=O)c2ccccc2Br)c(O)c2ccccc21`?
CCT modulator: inactive; PI4K2A block: inactive; CtBP-E1A inh: inconclusive; Six1-Eya2 inh: -66; Eya2 phos inh: inactive

What do the screens show for `CCOc1cc(/C=N/NC(=O)c2cccs2)cc([N+](=O)[O-])c1O`?
CCT modulator: inactive; PI4K2A block: inactive; Six1-Eya2 inh: -86.8; Eya2 phos inh: inactive

Results for C=CCc1ccccc1OCC(=O)NNC(=S)NCc1ccccc1 ?
CCT modulator: -33.5; PI4K2A block: inactive; CtBP-E1A inh: inactive; Six1-Eya2 inh: inactive; Eya2 phos inh: inactive

How did O=C(N/N=C/c1cc([N+](=O)[O-])ccc1O)c1ccncc1 do in these assays?
CCT modulator: inactive; PI4K2A block: inactive; Six1-Eya2 inh: -90; Eya2 phos inh: inactive

How did COc1cc(/C=N/NC(=O)c2cccc(N3CCCC3=O)c2)ccc1O do in these assays?
CCT modulator: inactive; PI4K2A block: inactive; CtBP-E1A inh: inactive; Six1-Eya2 inh: inactive; Eya2 phos inh: inactive

How did O=C(Nc1c(-c2ccccc2)[nH][nH]c1=O)c1ccccc1 do in these assays?
PI4K2A block: inactive; CtBP-E1A inh: inactive; Six1-Eya2 inh: inactive

Results for COC(=O)C1CCN(CC(=O)Nc2cc(C)c3c(=O)oc4ccccc4c3n2)CC1 ?
PI4K2A block: inactive

Results for O=C(O)c1c2c(nc3ccc(S(=O)(=O)N4CCC(C(=O)NCc5ccccc5)CC4)cc13)CCCC2 ?
CCT modulator: inactive; PI4K2A block: inactive; CtBP-E1A inh: inactive; Six1-Eya2 inh: -73

How did Nc1ccc2c(c1)C(=O)C(=O)c1ccccc1-2 do in these assays?
CCT modulator: inactive; PI4K2A block: inconclusive; CtBP-E1A inh: inconclusive; Six1-Eya2 inh: inconclusive; Eya2 phos inh: inactive

What do the screens show for `CCC(=O)NC(c1ccc(C)cc1)c1ccc2cccnc2c1O` (configuration not stated)?
CCT modulator: inactive; PI4K2A block: inactive; CtBP-E1A inh: -90; Six1-Eya2 inh: -89; Eya2 phos inh: inconclusive

Results for [O-][n+]1cccc(/C(Cl)=N/OC[C@@H](O)CN2CCCCC2)c1 ?
PI4K2A block: inactive

Results for O=C(N/N=C/c1cc2c(cc1Br)OCO2)c1cccnc1 ?
CCT modulator: inactive; PI4K2A block: inactive; CtBP-E1A inh: inactive; Six1-Eya2 inh: inactive; Eya2 phos inh: inactive

Results for O=C(NNC(=O)C12CC3CC(CC(C3)C1)C2)c1ccccc1F ?
CCT modulator: -45.5; PI4K2A block: inactive; CtBP-E1A inh: inactive; Six1-Eya2 inh: inactive; Eya2 phos inh: inactive

What do the screens show for `CN(CC(=O)Nc1ccccc1Cl)C(=O)c1cc(C2CC2)nn1-c1ccccc1`?
CCT modulator: -31; PI4K2A block: inactive; Six1-Eya2 inh: inactive; Eya2 phos inh: inactive

How did Nc1cc(C(=O)O)c(N)c2c1C(=O)c1ccccc1C2=O do in these assays?
CCT modulator: inactive; PI4K2A block: -55; CtBP-E1A inh: -92; Six1-Eya2 inh: -80; Eya2 phos inh: inconclusive

What do the screens show for `Cc1ccc(S(=O)(=O)c2c(Nc3cc(F)ccc3F)sc(C(=O)c3ccc(F)cc3)c2N)cc1`?
PI4K2A block: inactive

What do the screens show for `CC1=C(C(=O)N(C)C)CC(CC(=O)NC(c2ccccc2)c2ccccc2)C(=O)N1Cc1ccc(F)cc1` (configuration not stated)?
CCT modulator: inactive; PI4K2A block: inactive; CtBP-E1A inh: inactive; Six1-Eya2 inh: inactive

How did COc1ccccc1NC(=O)N1c2ccccc2Sc2ccccc21 do in these assays?
PI4K2A block: inactive

How did O=C(Nc1nc(-c2ccccn2)cs1)c1ccccc1-n1cnnn1 do in these assays?
CCT modulator: inactive; PI4K2A block: inactive; CtBP-E1A inh: -98; Six1-Eya2 inh: -91; Eya2 phos inh: inactive

Results for COc1ccc(C2=Nn3c(nnc3-c3ccncc3)SC2)cc1OC ?
CCT modulator: inactive; PI4K2A block: inconclusive; CtBP-E1A inh: inconclusive; Six1-Eya2 inh: inconclusive; Eya2 phos inh: inactive

Results for CCn1cc(/C=N\NC(=O)Cc2ccc([N+](=O)[O-])cc2)c(C)n1 ?
CCT modulator: -38.9; PI4K2A block: inactive; CtBP-E1A inh: inactive; Six1-Eya2 inh: inactive; Eya2 phos inh: inactive

How did O=C(N/N=C/c1cccs1)c1cccc2cc[nH]c12 do in these assays?
CCT modulator: inactive; PI4K2A block: inactive; CtBP-E1A inh: inactive; Six1-Eya2 inh: inactive; Eya2 phos inh: 25µM

What do the screens show for `Cc1cccc(-n2c(=O)c3c(c4cc(C)ccc4n3C)n(CC(=O)Nc3ccc(C)cc3C)c2=O)c1`?
PI4K2A block: inactive

Results for Cc1ccc2c(Br)cc(Br)c(O)c2n1 ?
PI4K2A block: inactive

What do the screens show for `Cc1ccc(NC(=S)N=Nc2c(O)[nH]c3ccccc23)cc1`?
CCT modulator: inactive; PI4K2A block: inactive; CtBP-E1A inh: inactive; Six1-Eya2 inh: inactive; Eya2 phos inh: inactive

Results for CCOc1ccccc1N1CCN(C/C=C/c2ccc(N(C)C)cc2)CC1 ?
CCT modulator: inactive; PI4K2A block: inactive; CtBP-E1A inh: inconclusive; Six1-Eya2 inh: -77; Eya2 phos inh: inactive

How did CCOC(=O)c1ccc2ncc(C(=O)OCC)c(NCCN(C)C)c2c1 do in these assays?
CCT modulator: inactive; PI4K2A block: inactive; CtBP-E1A inh: inactive; Six1-Eya2 inh: inactive

Results for O=C(CN1CC(=O)Oc2ccccc21)OCC(=O)c1ccccc1 ?
CCT modulator: inactive; PI4K2A block: inactive; CtBP-E1A inh: -92; Six1-Eya2 inh: -91; Eya2 phos inh: inactive

What do the screens show for `Cc1ccc(-n2c(C)nc3c(cnn3-c3ccccc3C)c2=O)cc1F`?
PI4K2A block: inactive

What do the screens show for `O=C(N/N=C/c1cc([N+](=O)[O-])ccc1O)c1cccc2cc[nH]c12`?
CCT modulator: inactive; PI4K2A block: inactive; CtBP-E1A inh: -93; Six1-Eya2 inh: -70; Eya2 phos inh: inactive

Results for CC/C(=N\NC(=O)c1nnn(-c2nonc2N)c1CN(C)c1ccccc1)c1ccccc1 ?
CCT modulator: -67; PI4K2A block: inactive; Six1-Eya2 inh: inactive; Eya2 phos inh: inactive

How did COc1cccc(NC(=O)CN(C)C(=O)CC2CCCC2)c1 do in these assays?
CCT modulator: -34; PI4K2A block: inactive; CtBP-E1A inh: inactive; Six1-Eya2 inh: inactive

What do the screens show for `COc1ccccc1CNC(=O)COC(=O)c1cc(-c2ccco2)nc2ccccc12`?
CCT modulator: inactive; PI4K2A block: -53; CtBP-E1A inh: inactive; Six1-Eya2 inh: inactive; Eya2 phos inh: inactive

How did O=C1OC2(c3ccc(O)cc3Oc3cc(O)ccc32)c2ccccc21 do in these assays?
PI4K2A block: inactive

Results for CCOC(=O)c1ccc(NC(=O)CSc2nnc(-c3cc(-c4ccccc4)n[nH]3)n2N)cc1 ?
PI4K2A block: inactive

Results for COc1cc2c(cc1OC)-c1cc(Nc3ccc(F)cc3)nc(=O)n1CC2 ?
CCT modulator: inactive; PI4K2A block: inactive; Six1-Eya2 inh: inconclusive; Eya2 phos inh: inactive

What do the screens show for `O=C1c2ccccc2-c2onc3ccc(N4CCCC4)c1c23`?
CCT modulator: inactive; PI4K2A block: inactive; CtBP-E1A inh: inconclusive; Six1-Eya2 inh: -67.6; Eya2 phos inh: inconclusive

Source: PubChem
